The results in this text go back to PubChem BioAssay (NCI).

“And” between values parts separate entries of the source, which are not always exact repeats. Identical values can stand only once. Compounds without any hit were thinned out: in the full panel of roughly 83,000, 20% have a hit.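 The test compound was applied at a single concentration to cells in 96-well plates for 48 hours, and percent growth was recorded.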 The source made the active and inactive calls. How the source made its calls: active means growth percent below 10; inactive means the rest.

The test relates to MDA-MB-468 breast. Description: NCI-60 one-dose screen, 48 h (100 = growth as untreated, 0 = no growth, -100 = all killed). The settings on record: 10 µM unless noted.
For `COc1cnc2c(c1)C(=O)c1c-2n(CCCN2CCN(CCO)CC2)c(=O)c2cc([N+](=O)[O-])ccc12`, the growth is 76.6% (inactive).
The result for `COC(=O)C1CC(=O)N(C(=O)Nc2ccc(Cl)cc2Cl)C1` (centres undefined) reads 97.8% (inactive); that for `COc1ccc(-c2cn[nH]c2-c2cc(OC)c3c(c2)OCCO3)cc1`, 5.64% (active).
The result for `CCCc1n(Cc2ccc3ccccc3n2)cc[n+]1Cc1ccc2ccccc2c1` reads -28.4% (active); that for `CCOC(=O)c1sc(N)nc1-c1ccccc1`, 97.4% (inactive).
Under `CCCCCCCCCCCCCCCC[N+](C)(C)CCN(Cc1ccc(OC)cc1)c1ncccn1` stands -49.2% (active) and -52.1% (active); under `O=C1/C(=C/c2cccc([N+](=O)[O-])c2)COc2ccc(O)cc21`, 36.9% (inactive); under `CC1=C2C(=C[C@@](C)(COS(N)(=O)=O)[C@@H]2O)C(=O)[C@](C)(O)C12CC2`, -34% (active).
With `N=C(N)c1ccc(-c2ccc(-c3ccc(Cl)c(Cl)c3)s2)cc1`, the growth is -61.6% (active).
For `CC(NNC(C)c1ccccc1)c1ccccc1` (centres undefined), the growth is 104% (inactive).
Under `Cc1ccc(S(=O)(=O)NCCCNc2nccc(-c3[nH]c(-c4ccccc4)nc3-c3ccc(F)c(O)c3)n2)cc1` stands 33.9% (inactive); under `N#Cc1ccccc1-c1ccc(CN2C(=O)S/C(=C\c3ccc(Br)cc3)C2=O)cc1`, 112% (inactive).
Turning to `COc1cc2oc(-c3ccc(O)cc3)cc(=O)c2c(O)c1I`, the growth is 105% (inactive).
As for `CCCCNC(=O)Oc1ccc(/C(=C(/CC)Cc2ccccc2)c2ccc(OCCN3CCCCCC3)cc2)cc1`, the growth is 6.65% (active).
